# Laboratory results taken from PubChem BioAssay AID1645838 (ICCB-Longwood Screening Facility, Harvard Medical School, 2021).
# Out of some 2,000 compounds screened, about 100 (5%) were called active. Rule as the data show it: active = z-score above about 2; inactive = the rest. The list comes from a sample in which actives are over-represented; it also holds similar structures and randomly drawn compounds.
# Assay: supercomplex reporter luminescence per Hoechst cell count – Hoechst nuclei count (AID 1645838);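 also: control cybrid cells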;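 as to z-score: higher means more mitochondrial supercomplex formation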
# Conditions: Cells, luminescence/Hoechst cell count ratio; for z-score: stronger effect = higher value; for cell count: measured here: cell number, Hoechst nuclei count
# [1] = library stock concentration (final well concentration not given) 46 uM
# [2] = library stock concentration (final well concentration not given) 278 uM
# [3] = library stock concentration (final well concentration not given) 1.67 mM
# [4] = library stock concentration (final well concentration not given) 10 mM
# [5] = library stock concentration (final well concentration not given) 80 uM
# [6] = library stock concentration (final well concentration not given) 400 uM
# [7] = library stock concentration (final well concentration not given) 2 mM
smiles,measurement,setting,value
CC(C(=O)Nc1cccc(N=Cc2c(O)ccc3ccccc23)c1)c1ccccc1 (stereo not given),z-score,,-0.78 (inactive)
same,cell count,,5730
COc1ccccc1Oc1c(NS(=O)(=O)c2ccc(C)cn2)nc(-c2ccncc2)nc1OC,z-score,[1],-0.0599 (inactive)
same,z-score,[2],-0.113 (inactive)
same,z-score,[3],0.0903 (inactive)
same,z-score,[4],0.0187 (inactive)
same,cell count,[1],7280
same,cell count,[2],6760
same,cell count,[3],7600
same,cell count,[4],7550
CCCCCCCCCCCCCCCC(=O)OC[C@H](COP(=O)([O-])OCC[N+](C)(C)C)OC(=O)CCCCCCCC(=O)/C=C/C(=O)O,z-score,,-0.738 (inactive)
same,cell count,,5950
CCCCC[C@H](O)/C=C/[C@@H]1[C@H](C/C=C\CCCC(=O)O)[C@@H](O)C[C@H]1O,z-score,,-0.418 (inactive)
same,cell count,,5540
O=C(Nc1ccc(S(=O)(=O)Nc2ccccc2Cl)c(Cl)c1)c1ccccn1,z-score,[5],-0.0523 (inactive)
same,z-score,[6],0.247 (inactive)
same,z-score,[7],0.0843 (inactive)
same,z-score,[4],-0.408 (inactive)
same,cell count,[5],5940
same,cell count,[6],5620
same,cell count,[7],5480
same,cell count,[4],5970
Cc1cc(Nc2cc(NC(=O)c3c(Cl)cccc3Cl)ccn2)nc(N)n1,outcome,library stock 10 mM,inactive
same,z-score,[1],-0.552 (inactive)
same,z-score,[2],2.25 (active)
same,z-score,[3],7.34 (active)
same,cell count,[1],7000
same,cell count,[2],3680
same,cell count,[3],1560
Cc1cc(Nc2ccc(NC(=O)c3ccc(Nc4ccnc5ccccc45)cc3)cc2)nc(N)n1,outcome,library stock 10 mM,inactive; censored for cell count
same,z-score,[5],-0.573 (inactive)
same,z-score,[6],-0.616 (inactive)
same,z-score,[7],-0.871 (inactive)
same,cell count,[5],6440
same,cell count,[6],6580
same,cell count,[7],6140
COc1ccc(C(=O)C(=O)c2ccccc2)cc1,z-score,[1],-0.147 (inactive)
same,z-score,[2],-0.127 (inactive)
same,z-score,[3],-0.0906 (inactive)
same,z-score,[4],-0.261 (inactive)
same,cell count,[1],5340
same,cell count,[2],4770
same,cell count,[3],4920
same,cell count,[4],4940
CCCCCCCCCCCCCCCC(=O)SCCOP(=O)([O-])OCC[N+](C)(C)C,z-score,,0.0631 (inactive)
same,cell count,,5610
CCC1C(=O)N(C)c2cnc(Nc3ccc(C(=O)NC4CCN(C)CC4)cc3OC)nc2N1C1CCCC1 (stereo not given),outcome,library stock 80 µM,inactive; censored for cell count
same,outcome,library stock 400 µM,inactive; censored for cell count
same,outcome,library stock 2 mM,inactive; censored for cell count
same,outcome,library stock 10 mM,inactive; censored for cell count
COc1cc(C(=O)NC2CCN(C)CC2)ccc1Nc1ncc2c(n1)N(C1CCCC1)C(C)CC(=O)N2C (stereo not given),outcome,library stock 10 mM,inactive; censored for cell count
same,z-score,[5],-0.18 (inactive)
same,z-score,[6],-0.538 (inactive)
same,z-score,[7],-0.076 (inactive)
same,cell count,[5],4460
same,cell count,[6],4710
same,cell count,[7],4310
COc1cc(C(=O)N2CCC(N3CCN(C)CC3)CC2)ccc1Nc1ncc2c(n1)N(C)c1ccccc1C(=O)N2C,z-score,[5],-0.05 (inactive)
same,z-score,[6],0.293 (inactive)
same,z-score,[7],2.34 (active)
same,z-score,[4],4.4 (active)
same,cell count,[5],4870
same,cell count,[6],4880
same,cell count,[7],4160
same,cell count,[4],3320
